Data from the supplement of paper PMC11732987, “Enantioselective OTUD7B fragment discovery through chemoproteomics screening and high-throughput optimisation” (Communications Chemistry, 2025).

Tests used:
Experiment in all cases: log2 ratio of Biotin-Ahx-Ub-VS probe labelling (fragment/DMSO); higher = less target engagement (more negative = stronger competition), active = hit call of the paper (q ≤ 0.05, log2 ratio ≤ -1)
Settings in all cases: compound concentration: 200 uM; treatment time: 3 h
USP34 = USP34 (UniProt Q70CQ2)
Procedure, shortened: (§1)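 Fragment (200 µM) or vehicle was incubated for 3 h with triplicate HEK293T lysate samples of 495 µg, which were then treated with Biotin-Ahx-Ub-VS at 0.5 µM final for 1 h. Labelled DUBs were enriched on NeutrAvidin, digested with LysC and trypsin, and analysed by diaPASEF LC-MS/MS. Values are average log2 fragment/vehicle ratios from an unpaired t-test on global-median-normalised Spectronaut label-free quantities, using proteins with ≥2 unique peptides.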

USP36 = target: T1, USP36 (UniProt Q9P275)
T1 sequence (whole entry): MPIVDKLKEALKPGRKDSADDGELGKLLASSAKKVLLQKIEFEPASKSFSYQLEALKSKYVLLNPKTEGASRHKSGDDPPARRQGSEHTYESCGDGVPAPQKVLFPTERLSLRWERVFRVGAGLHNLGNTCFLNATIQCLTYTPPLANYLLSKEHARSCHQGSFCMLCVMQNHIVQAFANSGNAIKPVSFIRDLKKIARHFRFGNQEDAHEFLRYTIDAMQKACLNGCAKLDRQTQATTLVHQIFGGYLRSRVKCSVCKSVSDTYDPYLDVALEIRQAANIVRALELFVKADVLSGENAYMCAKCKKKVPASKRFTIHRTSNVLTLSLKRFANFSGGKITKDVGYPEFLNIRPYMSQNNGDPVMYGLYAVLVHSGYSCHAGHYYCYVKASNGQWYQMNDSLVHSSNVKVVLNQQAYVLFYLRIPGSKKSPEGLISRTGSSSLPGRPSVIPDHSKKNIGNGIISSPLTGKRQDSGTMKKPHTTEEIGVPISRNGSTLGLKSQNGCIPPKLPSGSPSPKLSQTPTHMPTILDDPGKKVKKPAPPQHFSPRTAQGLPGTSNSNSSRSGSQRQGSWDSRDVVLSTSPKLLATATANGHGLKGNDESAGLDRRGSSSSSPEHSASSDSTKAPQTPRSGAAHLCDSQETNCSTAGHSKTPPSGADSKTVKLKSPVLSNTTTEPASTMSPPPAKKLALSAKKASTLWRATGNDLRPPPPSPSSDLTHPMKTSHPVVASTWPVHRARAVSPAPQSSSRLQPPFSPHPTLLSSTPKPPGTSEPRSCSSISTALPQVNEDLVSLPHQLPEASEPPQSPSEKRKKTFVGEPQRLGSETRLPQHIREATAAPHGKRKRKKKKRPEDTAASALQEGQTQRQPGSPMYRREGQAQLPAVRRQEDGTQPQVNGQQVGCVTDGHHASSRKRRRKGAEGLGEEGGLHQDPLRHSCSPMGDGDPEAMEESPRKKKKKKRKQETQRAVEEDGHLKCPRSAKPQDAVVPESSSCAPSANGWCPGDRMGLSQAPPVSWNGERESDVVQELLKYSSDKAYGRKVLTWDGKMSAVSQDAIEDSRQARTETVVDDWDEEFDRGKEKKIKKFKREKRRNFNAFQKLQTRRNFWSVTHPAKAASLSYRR
Procedure, shortened: as §1

USP38 = target: T2, USP38 (UniProt Q8NB14)
T2 sequence (whole entry): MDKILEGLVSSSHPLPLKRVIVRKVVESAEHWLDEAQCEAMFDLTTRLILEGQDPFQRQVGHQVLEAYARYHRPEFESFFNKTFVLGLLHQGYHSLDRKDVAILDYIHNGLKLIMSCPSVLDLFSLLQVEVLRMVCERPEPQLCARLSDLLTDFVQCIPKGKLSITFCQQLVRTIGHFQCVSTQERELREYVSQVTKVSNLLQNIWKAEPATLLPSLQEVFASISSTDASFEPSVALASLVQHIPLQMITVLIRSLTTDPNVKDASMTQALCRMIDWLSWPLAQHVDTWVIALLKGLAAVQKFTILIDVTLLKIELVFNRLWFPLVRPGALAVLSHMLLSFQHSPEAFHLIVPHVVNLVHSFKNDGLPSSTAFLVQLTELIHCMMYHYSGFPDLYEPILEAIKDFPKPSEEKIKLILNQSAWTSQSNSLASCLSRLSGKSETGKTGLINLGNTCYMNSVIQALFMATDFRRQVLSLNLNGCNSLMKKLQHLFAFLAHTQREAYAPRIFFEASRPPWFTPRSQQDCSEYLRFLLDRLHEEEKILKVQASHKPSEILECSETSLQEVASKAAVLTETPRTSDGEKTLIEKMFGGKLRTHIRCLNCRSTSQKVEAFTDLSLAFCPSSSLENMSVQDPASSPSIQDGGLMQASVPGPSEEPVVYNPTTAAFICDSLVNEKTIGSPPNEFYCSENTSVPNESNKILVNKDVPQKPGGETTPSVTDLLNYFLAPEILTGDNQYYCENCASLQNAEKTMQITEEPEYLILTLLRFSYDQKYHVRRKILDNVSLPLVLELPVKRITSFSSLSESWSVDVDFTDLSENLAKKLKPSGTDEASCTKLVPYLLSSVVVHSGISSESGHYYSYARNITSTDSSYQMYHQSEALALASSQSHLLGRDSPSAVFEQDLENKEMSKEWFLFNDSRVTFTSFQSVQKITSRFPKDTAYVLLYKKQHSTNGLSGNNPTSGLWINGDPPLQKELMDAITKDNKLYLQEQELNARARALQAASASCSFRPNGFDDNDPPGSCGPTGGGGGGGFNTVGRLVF
Procedure, shortened: as §1

USP39 = target: T3, USP39 (UniProt Q53GS9)
T3 sequence (whole entry): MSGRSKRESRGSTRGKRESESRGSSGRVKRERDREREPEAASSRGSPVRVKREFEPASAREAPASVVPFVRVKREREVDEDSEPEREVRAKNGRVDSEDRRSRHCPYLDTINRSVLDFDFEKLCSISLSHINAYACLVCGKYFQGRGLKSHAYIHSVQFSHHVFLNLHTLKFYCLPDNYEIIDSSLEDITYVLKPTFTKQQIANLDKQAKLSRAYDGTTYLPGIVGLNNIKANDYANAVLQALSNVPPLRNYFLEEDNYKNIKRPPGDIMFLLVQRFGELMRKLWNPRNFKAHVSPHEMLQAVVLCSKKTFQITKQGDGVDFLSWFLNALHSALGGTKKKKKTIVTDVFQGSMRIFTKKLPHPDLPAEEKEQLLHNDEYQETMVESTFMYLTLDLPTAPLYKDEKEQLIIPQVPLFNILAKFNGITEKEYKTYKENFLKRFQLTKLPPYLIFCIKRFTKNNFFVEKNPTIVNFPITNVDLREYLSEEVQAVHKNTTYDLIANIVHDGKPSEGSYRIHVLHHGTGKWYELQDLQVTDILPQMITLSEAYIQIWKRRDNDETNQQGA
Procedure, shortened: as §1

USP4 = target: T4, USP4 (UniProt Q13107)
T4 sequence (whole entry): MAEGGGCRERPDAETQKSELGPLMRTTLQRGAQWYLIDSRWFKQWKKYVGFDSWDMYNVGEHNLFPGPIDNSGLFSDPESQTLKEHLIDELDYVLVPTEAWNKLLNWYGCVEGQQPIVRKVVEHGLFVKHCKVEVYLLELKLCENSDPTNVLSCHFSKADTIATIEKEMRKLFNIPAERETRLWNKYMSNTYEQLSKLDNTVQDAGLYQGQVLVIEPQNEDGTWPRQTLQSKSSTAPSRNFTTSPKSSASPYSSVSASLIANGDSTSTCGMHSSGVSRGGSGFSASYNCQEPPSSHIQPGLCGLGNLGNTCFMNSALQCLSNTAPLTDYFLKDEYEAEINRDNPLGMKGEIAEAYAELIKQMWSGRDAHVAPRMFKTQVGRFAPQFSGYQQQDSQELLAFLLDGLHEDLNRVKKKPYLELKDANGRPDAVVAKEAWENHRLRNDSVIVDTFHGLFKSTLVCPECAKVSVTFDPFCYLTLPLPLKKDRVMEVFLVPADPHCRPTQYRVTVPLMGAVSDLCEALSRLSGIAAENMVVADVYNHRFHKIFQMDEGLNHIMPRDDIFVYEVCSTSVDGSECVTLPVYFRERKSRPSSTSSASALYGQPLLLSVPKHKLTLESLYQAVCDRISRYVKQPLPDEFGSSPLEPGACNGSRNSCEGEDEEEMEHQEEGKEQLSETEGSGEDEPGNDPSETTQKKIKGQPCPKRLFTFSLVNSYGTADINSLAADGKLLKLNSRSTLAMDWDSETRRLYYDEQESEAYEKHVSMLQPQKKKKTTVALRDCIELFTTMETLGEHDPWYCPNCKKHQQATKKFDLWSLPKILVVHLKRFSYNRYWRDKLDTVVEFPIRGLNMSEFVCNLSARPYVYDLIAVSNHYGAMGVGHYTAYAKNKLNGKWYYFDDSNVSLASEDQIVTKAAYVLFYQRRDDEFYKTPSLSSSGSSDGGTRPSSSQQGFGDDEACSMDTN
Procedure, shortened: as §1

Measured: log2 ratio of Biotin-Ahx-Ub-VS probe labelling

Sequence of USP34 (Q70CQ2 whole entry, the tested form may be a part): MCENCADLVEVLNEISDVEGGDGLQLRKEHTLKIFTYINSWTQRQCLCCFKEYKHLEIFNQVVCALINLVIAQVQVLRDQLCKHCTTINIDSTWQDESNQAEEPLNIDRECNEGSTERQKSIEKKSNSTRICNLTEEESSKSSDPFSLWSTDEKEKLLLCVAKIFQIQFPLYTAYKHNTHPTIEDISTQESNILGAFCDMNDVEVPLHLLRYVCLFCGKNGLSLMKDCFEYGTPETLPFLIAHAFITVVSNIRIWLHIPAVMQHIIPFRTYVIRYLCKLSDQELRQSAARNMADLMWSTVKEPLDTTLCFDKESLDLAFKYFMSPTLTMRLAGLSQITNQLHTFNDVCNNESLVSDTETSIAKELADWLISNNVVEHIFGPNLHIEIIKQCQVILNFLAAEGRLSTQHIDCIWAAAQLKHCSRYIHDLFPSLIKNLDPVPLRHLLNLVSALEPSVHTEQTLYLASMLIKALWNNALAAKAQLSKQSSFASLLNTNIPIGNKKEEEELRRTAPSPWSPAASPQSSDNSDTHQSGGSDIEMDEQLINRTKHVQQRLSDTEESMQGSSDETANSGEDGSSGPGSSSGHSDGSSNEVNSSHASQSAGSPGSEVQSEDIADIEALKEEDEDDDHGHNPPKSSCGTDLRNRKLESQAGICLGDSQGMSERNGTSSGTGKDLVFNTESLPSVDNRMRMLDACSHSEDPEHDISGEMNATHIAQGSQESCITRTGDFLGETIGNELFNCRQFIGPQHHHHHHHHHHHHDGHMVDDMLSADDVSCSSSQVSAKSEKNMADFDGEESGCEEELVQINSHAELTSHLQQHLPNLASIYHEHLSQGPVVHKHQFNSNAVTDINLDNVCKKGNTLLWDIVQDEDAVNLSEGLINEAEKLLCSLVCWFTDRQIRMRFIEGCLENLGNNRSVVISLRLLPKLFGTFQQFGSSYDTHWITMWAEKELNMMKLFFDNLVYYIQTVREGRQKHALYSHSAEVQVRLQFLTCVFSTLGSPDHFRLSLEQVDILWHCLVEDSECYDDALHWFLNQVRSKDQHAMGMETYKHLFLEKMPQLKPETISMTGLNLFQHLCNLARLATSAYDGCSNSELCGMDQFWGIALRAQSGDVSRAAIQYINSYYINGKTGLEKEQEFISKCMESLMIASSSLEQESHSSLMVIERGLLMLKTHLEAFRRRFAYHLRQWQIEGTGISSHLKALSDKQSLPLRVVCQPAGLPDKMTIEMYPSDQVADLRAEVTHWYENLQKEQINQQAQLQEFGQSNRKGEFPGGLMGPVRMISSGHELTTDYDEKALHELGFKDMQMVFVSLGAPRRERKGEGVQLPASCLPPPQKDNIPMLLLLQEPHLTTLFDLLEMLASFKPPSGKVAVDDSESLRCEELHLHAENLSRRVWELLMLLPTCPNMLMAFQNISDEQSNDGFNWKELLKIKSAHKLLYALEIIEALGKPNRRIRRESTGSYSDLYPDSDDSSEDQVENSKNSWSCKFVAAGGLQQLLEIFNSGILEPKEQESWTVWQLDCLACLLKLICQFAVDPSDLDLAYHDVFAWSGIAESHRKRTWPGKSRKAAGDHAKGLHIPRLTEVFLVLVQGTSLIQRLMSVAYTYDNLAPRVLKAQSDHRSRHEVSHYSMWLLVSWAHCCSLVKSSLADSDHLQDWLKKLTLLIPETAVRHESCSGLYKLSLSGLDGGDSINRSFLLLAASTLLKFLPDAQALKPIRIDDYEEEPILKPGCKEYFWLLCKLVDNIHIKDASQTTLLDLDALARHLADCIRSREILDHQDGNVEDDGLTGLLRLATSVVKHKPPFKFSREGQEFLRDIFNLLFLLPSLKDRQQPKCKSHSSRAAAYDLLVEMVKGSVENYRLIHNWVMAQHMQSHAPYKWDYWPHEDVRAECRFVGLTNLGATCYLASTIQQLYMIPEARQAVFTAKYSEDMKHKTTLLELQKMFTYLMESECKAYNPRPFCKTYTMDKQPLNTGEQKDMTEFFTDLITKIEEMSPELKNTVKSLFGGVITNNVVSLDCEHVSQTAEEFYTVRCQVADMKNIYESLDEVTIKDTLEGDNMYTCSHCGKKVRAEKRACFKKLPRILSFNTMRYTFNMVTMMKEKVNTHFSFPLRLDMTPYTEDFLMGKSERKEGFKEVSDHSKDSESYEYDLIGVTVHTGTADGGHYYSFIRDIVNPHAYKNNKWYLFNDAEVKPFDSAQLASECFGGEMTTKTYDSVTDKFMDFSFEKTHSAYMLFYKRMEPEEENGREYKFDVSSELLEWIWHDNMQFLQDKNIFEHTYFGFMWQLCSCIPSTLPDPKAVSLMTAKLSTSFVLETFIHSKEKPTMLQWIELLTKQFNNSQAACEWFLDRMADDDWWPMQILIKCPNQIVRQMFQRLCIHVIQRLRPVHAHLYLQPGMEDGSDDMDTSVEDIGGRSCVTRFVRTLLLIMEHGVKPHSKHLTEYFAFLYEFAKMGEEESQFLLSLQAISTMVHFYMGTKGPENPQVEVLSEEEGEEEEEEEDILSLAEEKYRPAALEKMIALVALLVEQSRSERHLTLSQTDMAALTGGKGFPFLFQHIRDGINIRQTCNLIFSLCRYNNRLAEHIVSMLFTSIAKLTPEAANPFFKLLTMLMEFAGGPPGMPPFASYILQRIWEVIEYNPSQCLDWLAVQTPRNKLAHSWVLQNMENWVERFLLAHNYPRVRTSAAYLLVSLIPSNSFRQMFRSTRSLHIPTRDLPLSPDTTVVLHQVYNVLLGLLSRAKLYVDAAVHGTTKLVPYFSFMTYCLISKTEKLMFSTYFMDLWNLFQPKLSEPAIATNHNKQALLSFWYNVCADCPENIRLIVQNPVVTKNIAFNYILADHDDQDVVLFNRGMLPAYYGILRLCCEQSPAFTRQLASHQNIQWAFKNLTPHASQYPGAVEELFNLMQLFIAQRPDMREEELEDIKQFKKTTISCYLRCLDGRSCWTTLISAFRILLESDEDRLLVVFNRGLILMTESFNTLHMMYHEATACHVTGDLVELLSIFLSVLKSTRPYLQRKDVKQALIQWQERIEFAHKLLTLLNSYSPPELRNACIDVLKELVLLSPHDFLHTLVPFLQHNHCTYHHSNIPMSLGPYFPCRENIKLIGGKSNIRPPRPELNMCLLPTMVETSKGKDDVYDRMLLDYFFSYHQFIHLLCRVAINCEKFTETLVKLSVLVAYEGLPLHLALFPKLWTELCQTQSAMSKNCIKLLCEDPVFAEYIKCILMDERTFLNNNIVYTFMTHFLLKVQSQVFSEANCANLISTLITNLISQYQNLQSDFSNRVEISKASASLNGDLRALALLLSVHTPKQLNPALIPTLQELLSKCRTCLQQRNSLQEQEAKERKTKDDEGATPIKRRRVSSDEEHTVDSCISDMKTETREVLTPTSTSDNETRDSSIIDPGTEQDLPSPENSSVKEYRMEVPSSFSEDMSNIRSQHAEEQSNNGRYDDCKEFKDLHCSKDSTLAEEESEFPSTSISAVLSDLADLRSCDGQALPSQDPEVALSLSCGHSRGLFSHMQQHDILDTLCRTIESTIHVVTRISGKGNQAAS

O=C(CCl)N1CCCCCC1c1ncon1 (stereo not given)
inactive: USP34 0.0612 | USP36 -0.0657 | USP38 0.0218 | USP39 -0.043 | USP4 -0.0581
